# Measured values reported in PMC7862700, “An all-to-all approach to the identification of sequence-specific readers for epigenetic DNA modifications on cytosine”.
# What was measured:
# Assay in all cases: DAPPL (digital affinity profiling via proximity ligation, sequencing); 10 mM Tris-HCl pH 7.5, 50 mM NaCl, 1 mM DTT, 4% glycerol, room temperature, 30 min; GST-TFs on glutathione beads, 16-mer random dsDNA library, 0.1% formaldehyde crosslink after washing; high values mean tight binding
# Settings in all cases: protein: recombinant; tags: N-terminal GST; dsDNA, one strand shown
# [1] = molecular target: T1, FLI1 (Homo sapiens, UniProt Q01543 1-452)
# T1 sequence: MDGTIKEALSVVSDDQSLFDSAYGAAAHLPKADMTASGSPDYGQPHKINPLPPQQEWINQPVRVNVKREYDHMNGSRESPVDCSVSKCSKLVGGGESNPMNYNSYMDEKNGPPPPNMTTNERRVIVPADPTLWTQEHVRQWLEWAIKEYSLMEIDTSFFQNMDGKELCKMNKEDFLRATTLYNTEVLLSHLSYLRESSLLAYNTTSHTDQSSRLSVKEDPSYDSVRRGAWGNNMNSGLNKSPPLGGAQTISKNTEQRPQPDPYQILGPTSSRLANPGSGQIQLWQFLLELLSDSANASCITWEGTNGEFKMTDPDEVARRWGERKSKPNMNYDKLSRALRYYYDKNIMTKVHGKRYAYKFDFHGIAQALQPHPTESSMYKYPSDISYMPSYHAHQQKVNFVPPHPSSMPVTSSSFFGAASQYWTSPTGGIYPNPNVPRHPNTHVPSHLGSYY
# In short: (§1)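 Sequencing on an Illumina NextSeq500 followed washing, crosslinking with 0.1% formaldehyde, proximity ligation (BsaI/T4 ligase, 1 h, 37 °C) and PCR amplification of pools that had been incubated for 30 min at room temperature with 200 nmole of a random double-stranded 16-mer DNA library in Tris/NaCl/DTT/glycerol buffer. Each pool held DNA-barcoded human transcription factors, expressed in yeast as GST fusions and captured on glutathione beads, plus a tag-only sample. Binding signal is a hexamer's read frequency for a factor divided by its frequency in the tag-only sample.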
# [2] = molecular target: T2, SPIC (Homo sapiens, UniProt Q8N5J4 1-248)
# T2 sequence: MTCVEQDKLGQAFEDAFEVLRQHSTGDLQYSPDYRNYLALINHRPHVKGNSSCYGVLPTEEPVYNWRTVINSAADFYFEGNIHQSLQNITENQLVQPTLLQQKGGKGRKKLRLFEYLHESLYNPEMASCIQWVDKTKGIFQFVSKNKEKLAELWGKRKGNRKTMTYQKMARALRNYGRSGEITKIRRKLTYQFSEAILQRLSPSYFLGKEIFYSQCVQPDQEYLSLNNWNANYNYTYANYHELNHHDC
# In short: as §1
# [3] = molecular target: T3, ETV2 (Homo sapiens, UniProt O00321 1-342)
# T3 sequence: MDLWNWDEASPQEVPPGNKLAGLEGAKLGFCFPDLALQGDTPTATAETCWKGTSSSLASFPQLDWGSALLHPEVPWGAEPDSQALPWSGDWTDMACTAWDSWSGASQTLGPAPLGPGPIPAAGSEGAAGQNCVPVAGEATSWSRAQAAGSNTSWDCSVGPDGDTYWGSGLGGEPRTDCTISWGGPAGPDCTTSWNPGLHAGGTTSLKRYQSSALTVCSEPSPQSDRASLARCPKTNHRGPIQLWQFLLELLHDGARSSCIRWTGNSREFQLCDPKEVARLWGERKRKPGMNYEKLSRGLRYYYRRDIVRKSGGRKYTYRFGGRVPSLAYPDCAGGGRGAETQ
# In short: as §1
# [4] = molecular target: CRX (Homo sapiens, UniProt O43186 1-299)
# Sequence of CRX (O43186 whole entry): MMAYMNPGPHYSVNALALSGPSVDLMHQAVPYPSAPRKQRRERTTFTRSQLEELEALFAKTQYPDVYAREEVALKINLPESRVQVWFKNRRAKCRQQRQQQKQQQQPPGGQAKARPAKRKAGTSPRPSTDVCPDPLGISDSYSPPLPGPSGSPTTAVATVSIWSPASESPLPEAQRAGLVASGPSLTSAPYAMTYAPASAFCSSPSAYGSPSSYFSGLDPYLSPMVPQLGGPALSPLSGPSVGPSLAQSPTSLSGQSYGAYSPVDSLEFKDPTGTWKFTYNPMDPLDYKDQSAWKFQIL
# In short: as §1
# [5] = molecular target: T4, ETV3L (Homo sapiens, UniProt Q6ZN32 1-361)
# T4 sequence: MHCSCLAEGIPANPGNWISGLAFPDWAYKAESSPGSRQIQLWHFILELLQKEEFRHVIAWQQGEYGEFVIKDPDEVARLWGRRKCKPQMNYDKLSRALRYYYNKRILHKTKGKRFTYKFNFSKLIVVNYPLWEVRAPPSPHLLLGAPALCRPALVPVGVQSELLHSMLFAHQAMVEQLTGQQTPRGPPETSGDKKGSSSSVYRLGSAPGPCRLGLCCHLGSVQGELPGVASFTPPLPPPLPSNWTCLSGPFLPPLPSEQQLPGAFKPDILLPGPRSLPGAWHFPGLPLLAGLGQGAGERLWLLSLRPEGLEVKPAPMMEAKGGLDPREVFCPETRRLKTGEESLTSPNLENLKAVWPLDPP
# In short: as §1
# [6] = molecular target: T5, ETV7 (Homo sapiens, UniProt Q9Y603 1-341)
# T5 sequence: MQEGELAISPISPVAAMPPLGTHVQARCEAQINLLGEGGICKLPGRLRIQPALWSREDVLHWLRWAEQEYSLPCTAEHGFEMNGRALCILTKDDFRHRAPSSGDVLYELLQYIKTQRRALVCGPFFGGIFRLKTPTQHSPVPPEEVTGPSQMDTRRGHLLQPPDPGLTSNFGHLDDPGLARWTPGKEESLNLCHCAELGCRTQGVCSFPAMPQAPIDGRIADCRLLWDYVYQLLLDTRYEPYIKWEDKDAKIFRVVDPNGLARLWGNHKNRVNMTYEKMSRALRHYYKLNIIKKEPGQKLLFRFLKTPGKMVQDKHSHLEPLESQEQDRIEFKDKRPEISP
# In short: as §1
# [7] = molecular target: T6, GABPA (Homo sapiens, UniProt Q06546 1-454)
# T6 sequence: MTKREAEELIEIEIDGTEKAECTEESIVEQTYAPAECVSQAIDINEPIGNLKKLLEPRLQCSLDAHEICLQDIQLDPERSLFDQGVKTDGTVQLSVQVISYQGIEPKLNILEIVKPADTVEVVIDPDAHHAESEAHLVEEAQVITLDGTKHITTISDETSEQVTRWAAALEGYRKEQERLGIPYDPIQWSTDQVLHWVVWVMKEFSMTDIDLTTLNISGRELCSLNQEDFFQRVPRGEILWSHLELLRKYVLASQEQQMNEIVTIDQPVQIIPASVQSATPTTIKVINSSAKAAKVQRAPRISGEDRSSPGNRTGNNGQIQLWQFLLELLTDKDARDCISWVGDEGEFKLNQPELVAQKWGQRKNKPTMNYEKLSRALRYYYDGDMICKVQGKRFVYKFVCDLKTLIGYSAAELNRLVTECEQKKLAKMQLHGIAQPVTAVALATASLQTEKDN
# In short: as §1
# [8] = molecular target: ELF4 (Homo sapiens, UniProt Q99607 1-663)
# Sequence of ELF4 (Q99607 whole entry): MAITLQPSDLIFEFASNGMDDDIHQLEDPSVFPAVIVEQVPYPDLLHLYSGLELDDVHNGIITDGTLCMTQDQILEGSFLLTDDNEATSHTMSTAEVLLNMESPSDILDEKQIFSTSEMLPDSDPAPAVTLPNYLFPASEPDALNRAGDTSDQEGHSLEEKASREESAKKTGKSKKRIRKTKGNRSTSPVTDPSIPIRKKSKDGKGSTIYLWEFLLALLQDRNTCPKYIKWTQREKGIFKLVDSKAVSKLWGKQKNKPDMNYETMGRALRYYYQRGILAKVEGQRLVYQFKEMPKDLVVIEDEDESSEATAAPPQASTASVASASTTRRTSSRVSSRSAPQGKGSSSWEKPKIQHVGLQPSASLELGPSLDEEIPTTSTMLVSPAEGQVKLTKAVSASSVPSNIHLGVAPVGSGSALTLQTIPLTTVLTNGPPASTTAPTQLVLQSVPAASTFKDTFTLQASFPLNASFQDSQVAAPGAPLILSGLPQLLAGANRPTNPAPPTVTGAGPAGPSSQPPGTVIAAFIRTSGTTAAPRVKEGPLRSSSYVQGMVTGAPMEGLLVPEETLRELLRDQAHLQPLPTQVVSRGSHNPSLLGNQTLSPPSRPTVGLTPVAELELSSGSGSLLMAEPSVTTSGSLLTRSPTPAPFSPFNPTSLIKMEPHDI
# In short: as §1
# [9] = molecular target: T7, ERF (Homo sapiens, UniProt P50548 1-548)
# T7 sequence: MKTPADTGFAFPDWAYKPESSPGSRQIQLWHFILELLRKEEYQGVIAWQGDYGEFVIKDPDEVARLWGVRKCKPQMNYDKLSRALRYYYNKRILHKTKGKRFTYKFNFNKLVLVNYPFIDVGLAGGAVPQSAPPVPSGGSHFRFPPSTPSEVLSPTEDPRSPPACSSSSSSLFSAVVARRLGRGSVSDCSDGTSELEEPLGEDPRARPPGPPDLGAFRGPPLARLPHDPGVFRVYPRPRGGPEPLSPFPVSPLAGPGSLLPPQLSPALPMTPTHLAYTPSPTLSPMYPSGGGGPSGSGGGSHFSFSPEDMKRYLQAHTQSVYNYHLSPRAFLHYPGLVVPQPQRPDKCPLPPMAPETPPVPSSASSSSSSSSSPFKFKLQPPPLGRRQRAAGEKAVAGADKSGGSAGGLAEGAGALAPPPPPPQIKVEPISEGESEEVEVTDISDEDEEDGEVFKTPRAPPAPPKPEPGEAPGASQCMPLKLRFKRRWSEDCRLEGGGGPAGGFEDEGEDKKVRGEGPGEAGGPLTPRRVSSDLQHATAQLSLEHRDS
# In short: as §1
# [10] = molecular target: T8, SPDEF (Homo sapiens, UniProt O95238 1-335)
# T8 sequence: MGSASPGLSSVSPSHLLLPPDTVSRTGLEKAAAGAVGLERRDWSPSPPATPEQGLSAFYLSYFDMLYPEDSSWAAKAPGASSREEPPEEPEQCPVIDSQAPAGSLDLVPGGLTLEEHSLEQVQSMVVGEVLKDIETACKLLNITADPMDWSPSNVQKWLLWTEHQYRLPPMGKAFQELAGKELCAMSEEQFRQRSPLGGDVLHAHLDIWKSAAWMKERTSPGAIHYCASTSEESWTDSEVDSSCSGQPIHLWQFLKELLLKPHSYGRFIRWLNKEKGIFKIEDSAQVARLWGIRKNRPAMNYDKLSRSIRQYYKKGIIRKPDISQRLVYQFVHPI
# In short: as §1
# [11] = molecular target: T9, ETV3 (Homo sapiens, UniProt P41162-2 1-143)
# T9 sequence: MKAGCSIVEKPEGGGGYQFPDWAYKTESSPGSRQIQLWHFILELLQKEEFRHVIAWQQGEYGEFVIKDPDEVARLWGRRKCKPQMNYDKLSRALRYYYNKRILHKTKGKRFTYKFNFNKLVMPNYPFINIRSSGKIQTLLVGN
# In short: as §1
# [12] = molecular target: ETV6 (Homo sapiens, UniProt P41212 1-452)
# Sequence of ETV6 (P41212 whole entry): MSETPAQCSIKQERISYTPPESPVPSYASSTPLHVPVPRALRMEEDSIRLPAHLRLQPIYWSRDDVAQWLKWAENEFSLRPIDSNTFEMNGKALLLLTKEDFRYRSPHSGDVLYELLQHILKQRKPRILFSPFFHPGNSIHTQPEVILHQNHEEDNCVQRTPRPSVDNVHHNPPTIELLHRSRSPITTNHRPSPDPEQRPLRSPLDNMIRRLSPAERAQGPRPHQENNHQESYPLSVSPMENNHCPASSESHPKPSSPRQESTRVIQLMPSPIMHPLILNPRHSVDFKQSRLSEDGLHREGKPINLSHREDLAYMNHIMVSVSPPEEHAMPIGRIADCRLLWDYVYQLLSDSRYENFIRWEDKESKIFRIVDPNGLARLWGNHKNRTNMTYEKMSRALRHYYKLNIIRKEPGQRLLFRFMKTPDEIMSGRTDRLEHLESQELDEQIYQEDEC
# In short: as §1
sequence,measurement,setting,value
TCGTTA,binding signal,[1],"1 fold enrichment (6-mer frequency, TF over GST control)"
same,binding signal,[2],"1.02 fold enrichment (6-mer frequency, TF over GST control)"
same,binding signal,[3],"1.08 fold enrichment (6-mer frequency, TF over GST control)"
same,binding signal,[4],"1.1 fold enrichment (6-mer frequency, TF over GST control)"
same,binding signal,[5],"1.01 fold enrichment (6-mer frequency, TF over GST control)"
same,binding signal,[6],"1.06 fold enrichment (6-mer frequency, TF over GST control)"
ACCGTT,binding signal,[1],"1.03 fold enrichment (6-mer frequency, TF over GST control)"
same,binding signal,[7],"1.02 fold enrichment (6-mer frequency, TF over GST control)"
same,binding signal,[8],"1 fold enrichment (6-mer frequency, TF over GST control)"
same,binding signal,[9],"1.05 fold enrichment (6-mer frequency, TF over GST control)"
same,binding signal,[10],"1.01 fold enrichment (6-mer frequency, TF over GST control)"
same,binding signal,[6],"1.08 fold enrichment (6-mer frequency, TF over GST control)"
same,binding signal,[11],"1.01 fold enrichment (6-mer frequency, TF over GST control)"
same,binding signal,[12],"1 fold enrichment (6-mer frequency, TF over GST control)"
